{"source": "PubChem BioAssay", "data": [{"assay": "viability loss of caspase-8 NB7 cells with TRAIL – with/without TRAIL, luminescence panel, confirmation (AID 651596)", "details": "NB7 neuroblastoma + caspase-8, without TRAIL, NB7 Caspase-8, without TRAIL, mean of runs, at 10 µM", "units": {"activity": "%"}, "values": [{"smiles": "COc1cccc(N2CCN(c3ncnc4c3cnn4-c3ccc(C)cc3C)CC2)c1", "activity": 96}, {"smiles": "Cn1c(=NC(=O)CCl)sc2ccccc21", "activity": 98.7}, {"smiles": "CCCCCCCC[n+]1cccc2c3ccccc3ccc21", "activity": 63.9}, {"smiles": "CCCCCN=C(N)N/N=C/c1c[nH]c2ccc(OC)cc12", "activity": 98}, {"smiles": "O=C(Nc1ccc2c(c1)OCCO2)c1cccc2nc3ccccc3nc12", "activity": 77.5}, {"smiles": "CCN(CC)CCCNc1ccc(-c2nnc(-c3ccc(OCC(C)C)cc3)o2)cn1", "activity": 97.9}, {"smiles": "CC(NC(=O)Nc1nnc(C(F)(F)F)s1)(C(F)(F)F)C(F)(F)F", "activity": 43.1}, {"smiles": "CCCCn1c(CCl)nc2cc(S(=O)(=O)N3CCOCC3)ccc21", "activity": 76.2}, {"smiles": "COc1ccccc1C(=O)Nc1nc(-c2ccc(S(=O)(=O)N3CCOCC3)cc2)cs1", "activity": 80.6}, {"smiles": "CCCCCc1ccc(OCCCC[n+]2ccccc2)c(CCCCC)c1", "activity": 56.7}, {"smiles": "Cc1ccc(N(Cc2cc(=O)[nH]c3ccccc23)C(=O)CCl)cc1", "activity": 99.3}, {"smiles": "Cc1ccc2sc(N(CCCN(C)C)C(=O)CCS(=O)(=O)c3ccccc3)nc2c1C", "activity": 93}, {"smiles": "O=C(Nc1ccc(OCC(F)(F)C(F)F)c(C(F)(F)F)c1)c1ccccc1O", "activity": 68}, {"smiles": "O=C(CSc1ccccn1)Nc1nonc1[N+](=O)[O-]", "activity": 58.2}, {"smiles": "CCCCC(O)(CCCC)C(=O)NN(C(=O)CCl)c1ccccc1", "activity": 95.7}, {"smiles": "NC(=O)c1oc2ccccc2c1NC(=O)c1ccc([N+](=O)[O-])o1", "activity": 96.5}, {"smiles": "CC(C)(C)c1ccc(C2CC2C(=O)N/N=C\\c2ccc[nH]2)cc1", "note": "(stereo not drawn)", "activity": 96.8}, {"smiles": "Cn1c(N)c(C(=O)COC(=O)c2ccccc2C(=O)c2ccc(Cl)c([N+](=O)[O-])c2)c(=O)n(C)c1=O", "activity": 99}, {"smiles": "N#CC1(NC(=O)Cn2ncc(Cl)c(Cl)c2=O)CCCCC1", "activity": 99.2}, {"smiles": "CCCCCCCNC(=O)C1(CC2CC(c3ccc(Cl)cc3)=NO2)CCNCC1", "note": "(stereo not drawn)", "activity": 93.1}, {"smiles": "O=C(/C=C/c1ccccc1)NC(NC(=S)Nc1ccc(Cl)cc1)C(Cl)(Cl)Cl", "note": "(stereo not drawn)", "activity": 30.2}, {"smiles": "CCCCCc1cc(=O)oc2c(C(CCN3CCCCC3)c3cc(OC)c(OC)c(OC)c3)c(OC)cc(OC)c12", "note": "(stereo not drawn)", "activity": 36.5}, {"smiles": "O=C(Nc1ccc(OCC(F)(F)C(F)F)c(C(F)(F)F)c1)c1ccc(Cl)cc1", "activity": 65.7}, {"smiles": "O=C(Nc1ccc(OC(F)F)cc1)Nc1cccc(C(F)(F)F)c1", "activity": 69.6}, {"smiles": "CC(=O)Nc1ccc(NC2=Nc3ccccc3N3C2=Nc2c(c(C)nn2-c2ccccc2)C3c2ccccc2)cc1", "note": "(stereo not drawn)", "activity": 73.6}, {"smiles": "CN(C)c1ccnc2c[cH-]cc12.[Fe].c1ccc(-[c-]2[c-](-c3ccccc3)[c-](-c3ccccc3)[c-](-c3ccccc3)[c-]2-c2ccccc2)cc1", "note": "(stereo not drawn)", "activity": -38.5}, {"smiles": "N#Cc1nc(NCC(F)F)nc(Nc2cc(F)cc(F)c2)n1", "activity": 71.3}, {"smiles": "CN(C)CCCNC(=O)c1ccc(-c2nc(-c3ccc(Cl)cc3)cs2)cc1", "activity": 97.6}, {"smiles": "Cc1ccc2nc(/C(C#N)=C\\c3ccc([N+](=O)[O-])o3)[nH]c2c1", "activity": 99}, {"smiles": "COC(=O)C1=C(C)N(Cc2ccccc2)C(=NCC(C)C)N[C@H]1c1cccc(C(F)(F)F)c1", "activity": 6.62}, {"smiles": "COC(=O)Cc1ccc(NC(=O)c2ccc(C(C)(C)C)cc2)cc1", "activity": 77.3}, {"smiles": "O=C(C[C@@H]1C/C=C/CC[C@H](Cc2ccc(F)cc2)C(=O)OC[C@@H](Cc2ccccc2)NC1=O)N[C@H](CO)Cc1ccccc1", "activity": 95.8}, {"smiles": "COc1ccc(NC(=O)c2nc(S(=O)(=O)Cc3cccc(C)c3)ncc2Cl)c(OC)c1", "activity": 66.4}, {"smiles": "Cc1ccc(C)c(C(=O)Cn2ncc(Cl)c(Cl)c2=O)c1", "activity": 99.3}, {"smiles": "CC(C)(C)c1ccc(C(=O)O/N=C(\\N)c2ccccc2)cc1", "activity": 99.6}, {"smiles": "COC(=O)c1c(NC(=O)c2ccc(OC(C)C)cc2)sc2c1CC(C)(C)NC2(C)C", "activity": 31.2}, {"smiles": "C(=N\\Nc1nncc2ccccc12)/c1ccccn1", "activity": 80.2}, {"smiles": "COC(=O)c1sc(NC(=O)c2cc(-c3ccccc3)nc3ccccc23)c(C#N)c1C", "activity": 39.1}]}]}
